{"source": "PubChem BioAssay (NCI)", "note": "This is part of a sample that, as a whole, favours compounds with a hit. Of some 83,000 tested, about 20% had one in any assay.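 Percent growth is the endpoint: 0 to 100 indicates growth inhibition (40 means 60% inhibition), 0 means no net growth, and negative values indicate cell death.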 Unmarked numbers belong to inactive results. Activity calls are given as the source filed them."}
{"system": "OVCAR-5 ovarian", "test": "NCI-60 one-dose screen, 48 h (100 = growth as untreated, 0 = no growth, -100 = all killed)", "conditions": "10 µM unless noted", "procedure": "Growth inhibition of the OVCAR-5 human tumor cell line is measured as a screen for anti-cancer activity. Cells are grown in 96 well plates and exposed to the test compound for 48 hours. Compounds are tested at a single concentration, which is 10^-5 M for most compounds. The reported endpoint is percent growth (GI% or GIPRCNT), where numbers from 0 - 100% represent growth inhibition, and numbers from -100% - 0 represent cell death. For example, a value of 40 represents 60% growth inhibition. A value of 0 means no net growth occurred over the course of the experiment. A value of -40 indicates 40% of cells at the beginning of the experiment died by the end of the experiment. A value of -100 means all cells are dead at the end of the experiment.\nNCI-60 Human Tumor Cell Lines Screen was performed using the standard one-dose NCI protocol, which is described in more detail at https://dtp.cancer.gov/discovery_development/nci-60/default.htm.\nCompounds with GIPRCNT values below 10 were considered active. Activity score was based on GIPRCNT using the following formula: […]\nScore is 0 for GIPRCNT values of 100 or above, 50 for GIPRCNT values of 0, and 100 for GIPRCNT values of -100."}
{"smiles": "CN(C)c1ccc(C#Cc2c(F)cccc2Cl)cc1", "growth": "99.2%"}
{"smiles": "CN(C)CCOC(=O)Nc1ccc(Cl)cc1", "growth": "109%"}
{"smiles": "COC(=O)CCCNC(=O)C(=O)c1c(O)c(O)c(C(C)C)c2cc(C)c(-c3c(C)cc4c(C(C)C)c(O)c(O)c(C(=O)C(=O)NCCCC(=O)OC)c4c3O)c(O)c12", "growth": "4.86% (active)"}
{"smiles": "COc1ccc(-n2nnc(C(=O)NCCc3c[nH]c4ccc(F)cc34)c2C)cc1", "growth": "101%"}
{"smiles": "CNC(=O)c1cc(Oc2ccc3nc(NC(=O)Nc4cc(C(F)(F)F)cc(C(F)(F)F)c4)sc3c2)ccn1", "growth": "-26.1% (active)"}
{"smiles": "O=C(Nc1ccccc1Cl)OCCN1CCOCC1", "growth": "110%"}
{"smiles": "O=C1Nc2ccccc2SC1C1SC(=S)N(Cc2ccccc2)C1=O", "note": "(stereo not given)", "growth": "104%"}
{"smiles": "CC1(C)CC(=O)c2c(ccc(C(=O)C[C@H](N)CO)c2N)O1", "growth": "64.2%"}
{"smiles": "C=C1c2c(C)nn(-c3ccc(S(N)(=O)=O)cc3)c2N(C)C23CC1C1(C)c4c(C)nn(-c5ccc(S(N)(=O)=O)cc5)c4N(C)C(C)(CC12)C3", "note": "(stereo not given)", "growth": "64%"}
{"smiles": "O=C(O)CC1Sc2ccccc2NC1=O", "note": "(stereo not given)", "growth": "83.9%"}
{"smiles": "COc1cc(-c2ncn(/C=C\\c3nnco3)n2)cc(C(F)(F)F)c1", "growth": "37.9%"}
{"smiles": "c1ccc(-c2oc3ccccc3c2-c2ccccc2)cc1", "growth": "105%"}
{"smiles": "COc1cc(/C=C/C(=O)c2ccc(Nc3nc(Nc4ccccc4)nc(Nc4ccc(Cl)cc4)n3)cc2)cc(OC)c1OC", "growth": "55.1%"}
{"smiles": "CC(C)(C)CC(C)(C)Nc1c(-c2ccc(-c3ccccc3)cc2)nc2cnccn12", "growth": "88.1%"}
{"smiles": "COc1ccc(Oc2nc(Nc3ccc(N4CCCCC4)nc3)ncc2NC(=O)c2cc(OC)cc(OC)c2)cc1", "growth": "76.7%"}
{"smiles": "c1ccc2c(c1)ncn2-c1nc2ccccc2n2c1nc1ccccc12", "growth": "81%"}
{"smiles": "O[C@H]1CO[C@H]2[C@@H]1OC[C@@H]2Oc1ccc(Nc2ccnc(Nc3ccc(O[C@H]4CO[C@H]5[C@@H]4OC[C@@H]5O)c(Cl)c3)n2)cc1Cl", "growth": "27.6%"}
{"smiles": "N#Cc1c(NC(=O)c2ccc(Br)cc2)sc2c1CCCC2", "growth": "55.7%"}
{"smiles": "CS(=O)(=O)c1ccc(-c2[nH]c3ccc(F)cc3c2/C=N/NC(N)=S)cc1", "growth": "28.2%"}
{"smiles": "Cc1c(Cl)cccc1NS(=O)(=O)c1ccccc1", "growth": "92%"}
{"smiles": "CC(C)c1ccc(NC(=O)Cc2ccc(Nc3ncnc4cc(-c5cnn(CCN(C)C)c5)ccc34)cc2)cc1", "growth": "-98.9% [30 µM] (active)"}
{"smiles": "Nc1nc(I)c2ncn(C3OC(CO)C(O)C3O)c2n1", "note": "(stereo not given)", "growth": "104%"}
{"smiles": "COc1cc2ccccc2cc1C(=O)NC(=S)Nc1ccc(-c2nc3ccccc3[nH]2)cc1", "growth": "103%"}
{"smiles": "COc1ccc(-c2nnc(-c3ccc4c(c3)nc(-c3ccccc3)n4C3CCCCC3)o2)cc1", "growth": "95.4%"}
{"smiles": "Nc1c(C(=O)Nc2ccccc2)sc2nc3c(cc12)CCCCCC3", "growth": "15.3%"}
{"smiles": "CC(=O)Nc1nccs1", "growth": "84.3%"}
{"smiles": "COc1cc2c(O)n(CCCn3ccnc3)c3c4cnc5cccc(c(=O)c3c2cc1OC)c54", "growth": "83.1%"}
{"smiles": "COc1ccc(/C=C2\\C=C(c3ccccc3)N(CCc3ccccc3)C2=O)cc1OC", "growth": "67.2%"}
{"smiles": "N#Cc1c(N)n2c(nc1=Nc1ccc(Cl)cc1)sc1cc(Cl)ccc12", "growth": "105%"}
{"smiles": "CN(C)S(=O)(=O)n1cnc([C@@H]2[C@@H]3C(=O)OC[C@@H]3C[C@]23N=CN(Cc2ccccc2)C3=O)c1", "growth": "96.7%"}
{"smiles": "C=C1C(=O)O[C@H]2[C@H]1CC/C(COC(=O)/C=C\\C(=O)NCc1ccc(Cn3c(=O)sn(-c4ccc(C#N)cc4)c3=O)cc1)=C\\CC[C@@]1(C)O[C@@H]21", "growth": "-83.9% (active)"}
{"smiles": "CCn1c(Sc2nnc(Nc3ccccc3)s2)nc2c1c(=O)n(C)c(=O)n2C", "growth": "77.4%"}
{"smiles": "COC1=CC(c2ccc[nH]2)=N/C1=C\\c1[nH]c(C)c(C(=O)OCCn2cc(CCC[C@@H]3Cc4cc(O)ccc4C4CC[C@]5(C)[C@@H](O)CC[C@H]5C43)nn2)c1C", "note": "(stereo not given in full)", "growth": "88.9%"}
{"smiles": "C[C@H]1[C@H]2C3=CC[C@@H]4[C@@]5(C)C/C(=C/c6ccncc6)C(=O)C(C)(C)[C@@H]5CC[C@@]4(C)[C@]3(C)CC[C@@]2(C(=O)N2CCN(C)CC2)CC[C@@H]1C", "growth": "86.7%"}
{"smiles": "N=c1ccn2c(n1)OC1C(O)C(CO)OC12", "note": "(stereo not given)", "growth": "71.2%"}
{"smiles": "COc1cc2c(cc1OC)-c1ccc3cc4c(cc3c1N(CCCn1ccnc1)C2)OCO4", "growth": "103%"}
{"smiles": "COc1cc(C2C=C(c3cccc(NC(C)=O)c3)Nc3ncnn32)cc(OC)c1OC", "note": "(stereo not given)", "growth": "34.8%"}
{"smiles": "C=C1c2c(C)nn(-c3ccc(NC(C)=O)cc3)c2N(C)C23CC1C1(C)c4c(C)nn(-c5ccc(NC(C)=O)cc5)c4N(C)C(C)(CC12)C3", "note": "(stereo not given)", "growth": "78.1%"}
{"smiles": "Cc1ccc(C)c2c1C(=O)OC2=O", "growth": "90.6%"}
{"smiles": "Cc1ccccc1NC(=O)CN(C)C", "growth": "95.8%"}
